The results in this text go back to PubChem BioAssay (NCATS).

Results filed as inconclusive are left out. A call without a number means that no potency is given here. Active and inactive are the calls of the source. Calls come from the whole dose curve; as a rule, active = well fitted inhibition curve with a large enough effect; inconclusive = small, poorly fitted or top-dose-only effect; inactive = flat fitted curve, though single readings scatter.

Sequence of Ubiquitin carboxyl-terminal hydrolase 1 (Homo sapiens) (O94782 whole entry, looked up): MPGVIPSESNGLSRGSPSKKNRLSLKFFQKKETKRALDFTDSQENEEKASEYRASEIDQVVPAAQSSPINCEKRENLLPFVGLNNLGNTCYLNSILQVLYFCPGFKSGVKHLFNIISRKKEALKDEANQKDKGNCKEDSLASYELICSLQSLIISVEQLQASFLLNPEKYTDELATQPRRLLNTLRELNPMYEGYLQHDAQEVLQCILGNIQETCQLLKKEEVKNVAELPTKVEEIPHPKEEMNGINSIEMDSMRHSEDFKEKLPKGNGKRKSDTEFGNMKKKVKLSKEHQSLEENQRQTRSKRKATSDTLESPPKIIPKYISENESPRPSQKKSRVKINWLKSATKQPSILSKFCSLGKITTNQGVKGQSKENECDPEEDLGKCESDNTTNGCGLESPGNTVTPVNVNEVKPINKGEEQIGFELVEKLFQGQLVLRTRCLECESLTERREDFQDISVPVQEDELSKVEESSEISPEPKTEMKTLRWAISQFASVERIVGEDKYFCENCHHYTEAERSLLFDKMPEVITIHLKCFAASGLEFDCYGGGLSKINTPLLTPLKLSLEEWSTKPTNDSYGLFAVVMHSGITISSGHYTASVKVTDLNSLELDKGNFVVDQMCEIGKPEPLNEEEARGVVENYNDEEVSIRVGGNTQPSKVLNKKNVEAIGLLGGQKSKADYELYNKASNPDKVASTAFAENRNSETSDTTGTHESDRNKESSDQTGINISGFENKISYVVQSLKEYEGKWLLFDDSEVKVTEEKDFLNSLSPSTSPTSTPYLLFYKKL

The assay addresses Ubiquitin carboxyl-terminal hydrolase 1 (Homo sapiens) (UniProt O94782). The assay is described as follows: Inhibitors of USP1/UAF1: Pilot qHTS (AID 504865).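 Note: rhodamine fluorescence freed from ubiquitin-rhodamine substrate followed over time; top concentration of the series differs between compounds; nearly all actives have a fitted effect of over 35% in size.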 Particulars: purified USP1/UAF1, Ub-rhodamine cleavage fluorescence; series mostly up to 114 µM. In short, it runs like this:
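Deubiquitinase activity followed as kinetic rhodamine fluorescence release from 150 nM Ub-Rho. 1 nM USP1/UAF1 with compound, after 15 min room-temperature preincubation, in HEPES pH 7.8 buffer containing TCEP, EDTA, BSA and Tween-20.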
(In general: qHTS replaces the single test concentration by a dilution series.)
As for `CCCCCCCCCCCCCCCCCCCCCC(=O)Nc1ccn([C@@H]2O[C@H](CO)[C@@H](O)[C@@H]2O)c(=O)n1`, the Potency entry was “inactive”.

With `O=P(O)(O)CP(=O)(O)O`, the Potency result was “inactive”.

In the case of `CNC(=O)C[C@@H](N)C(=O)N[C@@H](C(=O)N[C@@H]1C(=O)N2[C@@H]1SC(C)(C)[C@@H]2C(=O)O)c1ccc(O)cc1`, the Potency result was “inactive”.

Regarding `CNC(=O)c1c(I)c(C(=O)NCC(=O)Nc2c(I)c(C(=O)O)c(I)c(C(=O)NCCO)c2I)c(I)c(N(C)C(C)=O)c1I`, the Potency entry is “inactive”.

As for `CC(C)(Oc1ccc(C2CCCc3ccccc32)cc1)C(=O)O` (stereo not given), the Potency result is “inactive”.

Regarding `C=CCOc1ccc(CC(=O)O)cc1Cl`, the Potency entry was “inactive”.

Consider `CCOC(=O)[C@@H](N)CS`, for which the Potency entry is “inactive”.

For `NC(=O)[C@@H]1CCCN1C(=O)[C@H](Cc1cnc[nH]1)NC(=O)[C@@H]1CCC(=O)N1`, the Potency result is “inactive”.

Consider `CCCCCCCCCCCC(=O)N(CCO)CCO`, for which the Potency result is “inactive”.

`FC(F)OC(Cl)C(F)(F)F` (stereo not given): the Potency entry was “inactive”.

As for `CCCCC[C@H](O)/C=C/[C@H]1[C@H](O)CC(=O)[C@@H]1C/C=C\CCCC(=O)O`, the Potency entry is “inactive”.

In the case of `Oc1cc(O)cc(O)c1`, the Potency result is “inactive”.

As to `CC(C)(CO)[C@@H](O)C(=O)NCCC(=O)NCCSSCCNC(=O)CCNC(=O)[C@H](O)C(C)(C)CO`, the Potency entry was “inactive”.

Regarding `O=S(=O)(O)CC(S)CS` (stereo not given), the Potency entry is “inactive”.

For the compound `CCN(CC)CCOC(=O)c1cccnc1`, the Potency entry is “inactive”.

Turning to `C=Cc1ccc(S(=O)(=O)O)cc1`, the Potency entry was “inactive”.

Regarding `CCc1ccc(S(=O)(=O)O)cc1`, the Potency result was “inactive”.

As for `COC(=O)C(CN)c1c[nH]c2ccc(OC)cc12` (stereo not given), the Potency entry is “inactive”.

In the case of `CCCCCCCCCCCCCC(=O)OCC(COP(=O)([O-])OCC[N+](C)(C)C)OC(=O)CCCCCCCCCCCCC` (stereo not given), the Potency entry is “inactive”.

In the case of `FC(F)(F)C(F)(F)C(F)(F)C(F)(F)C(F)(F)F`, the Potency entry was “inactive”.

Consider `CCN(CC)CCOc1ccccc1OC`, for which the Potency result is “inactive”.

For the compound `CNC(=O)OCc1cccc(COC(=O)NC)n1`, the Potency entry was “inactive”.

Regarding `CC(C)=CCC/C(C)=C/CC/C(C)=C/CC/C=C(\C)CC/C=C(\C)CCC=C(C)C`, the Potency result was “inactive”.

With `CCCCCCCCCCCCCCCCCC[N+](C)(C)CCC[Si](OC)(OC)OC`, the Potency result was “inactive”.

`COc1cc(S(C)=O)ccc1-c1nc2ncccc2[nH]1` (stereo not given): the Potency entry was “inactive”.

As for `NC(=O)[C@H]1O[C@@H](O)[C@H](O)[C@@H](O)[C@@H]1O`, the Potency entry is “inactive”.

On to `C/C(=C\C(=O)OCCCCCCCCC(=O)O)C[C@@H]1OC[C@H](C[C@@H]2O[C@H]2[C@@H](C)[C@H](C)O)[C@@H](O)[C@H]1O`, for which the Potency entry is “inactive”.

With `CC12CCC(C1)C(C)(C)C2=O` (stereo not given), the Potency entry was “inactive”.

With `COc1ccc(-c2noc(CC(=O)O)c2-c2ccc(OC)cc2)cc1`, the Potency entry is “inactive”.

For the compound `CN1C(C(=O)Nc2ccccn2)C(=O)c2sc(Cl)cc2S1(=O)=O` (stereo not given), the Potency result was “inactive”.

Take `CC1(O)CCC(C(C)(C)O)CC1` (stereo not given): the Potency entry was “inactive”.

With `Cc1cc(C(=O)NCCc2ccc(S(=O)(=O)NC(=O)NN3CCCCCC3)cc2)no1`, the Potency result is “inactive”.

Consider `COc1ccc(/C=N/NC(=O)c2ccncc2)c(C(=O)O)c1OC`, for which the Potency entry is “inactive”.

Regarding `CC(C)(C)CC(C)(C)c1cc(Cc2cc(C(C)(C)CC(C)(C)C)cc(-n3nc4ccccc4n3)c2O)c(O)c(-n2nc3ccccc3n2)c1`, the Potency entry was “inactive”.

Consider `[O]=[Bi][O]C(=O)[O][Bi]=[O]`, for which the Potency result was “inactive”.
